# According to PubChem BioAssay AID1851 (National Center for Advancing Translational Sciences (NCATS), 2009):
# The whole screen tested about 16,000 compounds, of which about 2,600 (16%) were called active. Roughly 20% stayed inconclusive and do not appear here. These entries were drawn from the full list. A number with no mark means an inactive call. Calls follow the shape of the dose curve; as a rule, active = well fitted curve in the direction sought with a large enough effect; inconclusive = small, poorly fitted or top-dose-only effect, or effect the other way; inactive = no such curve, though single readings can be large or run the other way. Square brackets hold non-standard residues; d marks the D form. Peptide text beside a SMILES is read from it.
# Molecular target: Cytochrome P450 2D6 (Homo sapiens) (UniProt P10635)
# Sequence (P10635 whole entry, looked up): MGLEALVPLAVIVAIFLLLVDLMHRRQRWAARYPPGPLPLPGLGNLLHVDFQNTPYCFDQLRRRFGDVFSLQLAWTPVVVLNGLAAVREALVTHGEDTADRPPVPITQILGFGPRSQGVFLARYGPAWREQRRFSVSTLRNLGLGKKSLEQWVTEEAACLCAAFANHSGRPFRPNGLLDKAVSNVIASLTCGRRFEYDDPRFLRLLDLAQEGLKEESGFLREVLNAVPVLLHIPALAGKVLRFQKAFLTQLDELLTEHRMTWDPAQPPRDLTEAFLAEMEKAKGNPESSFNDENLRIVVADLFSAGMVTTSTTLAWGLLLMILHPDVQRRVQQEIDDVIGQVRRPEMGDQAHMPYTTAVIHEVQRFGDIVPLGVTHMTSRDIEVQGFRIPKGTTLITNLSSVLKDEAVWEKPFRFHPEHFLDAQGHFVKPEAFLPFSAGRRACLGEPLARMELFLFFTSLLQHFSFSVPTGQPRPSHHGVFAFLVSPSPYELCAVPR
# Experiment: Cytochrome panel assay with activity outcomes
# Details: recombinant CYP, pro-luciferin dealkylation, luminescence, p450-cyp2d6; series mostly up to 57.1 µM
# % is scaled to controls: 0 for no effect and ±100 for the full control effect.
SMILES,AC50,"activity, negative = inhibition"
CCc1ccccc1OC[C@@H](O)CN[C@H]1CCCc2ccccc21,inactive,–
N[C@H](CO)C(=O)NCC(=O)O (H-[dS]-Gly-OH),–,-2.94% [at 11.4 µM]
CCOC(=O)c1sc(NC(C)=O)nc1-c1ccccc1,inactive,–
Cc1sc2nc(C3CC3)nc(SCC(=O)N3CC(=O)Nc4ccccc43)c2c1C,inactive,–
O=C(C1CCN(S(=O)(=O)N2CCOCC2)CC1)N1CCN(c2ccccc2)CC1,inactive,–
CCCCc1cc(=O)oc2cc(OCC(=O)N(CC)CC)ccc12,12600 nM (active),–
COc1cccc(-c2nc(N(C)Cc3ccco3)c3ccccc3n2)c1,5010 nM (active),–
CCn1cc(C(=O)O)c(=O)c2cc(F)c(N3CCN[C@@H](C)C3)c(F)c21,inactive,–
CN1CCN2c3ncccc3Cc3ccccc3C2C1 (centres undefined),501 nM (active),–
O=C(Cn1nnc(-c2ccccc2)n1)OCc1ccccc1,inactive,–
COc1cc(C(=O)NC(=S)Nc2cccc(-c3cc4ccccc4oc3=O)c2)cc(OC)c1OC,inactive,–
COC(=O)/C=C\CCc1coc(/C=C\CNC(=O)OC)n1,–,8.58% [at 11.4 µM]
NC(N)=N[C@H](CCC(=O)O)C(=O)O,inactive,–
C/C(=N\OC(=O)c1ccc(F)cc1)c1nccs1,12600 nM (active),–
COc1ccc(CNc2cc(-c3ccccc3CN(C)C)ncn2)c(OC)c1,12600 nM (active),–
CCc1c(O)c2c(c(O)c1C(C)=O)C(=O)c1c(cc(O)c(C(=O)O)c1C(=O)O)C2=O,–,0.869% [at 11.4 µM]
O=C(O)c1cc2ccccc2c(Cc2cc3ccccc3c(C(=O)O)c2O)c1O (tested in a mixture with another compound),inactive,–
O=S(=O)(c1ccccc1)N1CCC2(CCCN(Cc3nccs3)C2)CC1,inactive,–
Cc1ccc(S(=O)(=O)CCCS(=O)(=O)c2ccc(C)cc2)cc1,inactive,–
Cc1ccc(NC(=O)C(C)N2C(=O)C3C4CC(C(Br)C4Br)C3C2=O)cc1 (centres undefined),inactive,–
O=c1c2ccccc2nc2n1CCc1c-2[nH]c2ccccc12,inactive,–
CCN(c1ccccc1)c1cc(NC)[n+](C)c(C)n1,3980 nM (active),–
O=c1c(-c2cccs2)nc2cnc(N3CCOCC3)nc2n1-c1ccccc1,inactive,–
COC(=O)c1c(C)[nH]c(O)c1C=Nc1ccc(C(C)C)cc1,inactive,–
CC(=O)OCC1=C(C(=O)O)N2C(=O)[C@@H](NC(=O)Cc3cccs3)[C@@H]2SC1,inactive,–
O=C(Nc1ccccc1N1CCN(C(=O)c2ccc(Cl)cc2)CC1)c1cc(Br)ccc1Cl,inactive,–
COc1cccc(N2CCN(C(=S)Nc3cccc(C)c3)CC2)c1,inactive,–
CN(C)CCCN1c2ccc3ccccc3c2Sc2cccc(Cl)c21,501 nM (active),–
CC(C)(C)OC(=O)N1CCCC1C(=O)NCCc1ccccc1 (centres undefined),inactive,–
